Rab9 prom act: activators of Rab9 promoter | Huh7 Rab9 promoter-luciferase reporter, luminescence, 24 h | Potency, µM (series often up to 9.22 µM), inactives show at the highest dose activation, negative = inhibition, most hits filed as activators | actives 2.8% (n = 320,000) | AID 485297; further: % of control where 0% means no effect; nearly all actives have a fitted effect of over 60% in size
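Using Huh7 cells stably transfected with Rab9 promoter–luciferase, compounds were incubated 24 h at 37 °C, 5% CO2; luciferase luminescence was read 10 min after reagent addition.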
ELG1 DNA repair: ELG1-dependent DNA repair inhibition; HEK293T ELG1-luciferase reporter, luminescence, 16 h; DNA damage induced by 5-fluorouridine; Potency, µM (series often up to 46.1 µM), inactives show at the highest dose activity change, negative = inhibition, usual class: inhibitors; AID 504467; actives 2.3% (n = 330,000); further: on the % scale 0 is the no-effect control and ±100 the full control effect; nearly all actives have a fitted effect of over 55% in size
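Reporter activity after DNA damage by 5-fluorouridine is monitored. Compound-treated cells incubate 16 hr at 37 °C, then ONE-Glo is added for 30 min before luminescence reading.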
ELG1 genotox: inducers of genotoxicity in HEK293T ELG1-luciferase cells; HEK293T ELG1-luciferase reporter, luminescence, 16 h; Potency, µM (titrated, usually from 46 µM), without a hit: top-dose activity change, positive = activation, usual class: activators; actives 1.3% (n = 330,000); AID 504466; further: % of control where 0% means no effect; nearly all actives have a fitted effect of over 60% in size
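DMSO vehicle served as control against compound-treated ELG1-luciferase HEK293T cells; exposure lasted 16 hr at 37 °C and 5% CO2, followed by ONE-Glo luminescence detection after 30 min.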
NPC1 promoter act: NPC1 promoter activation; Huh7 NPC1 promoter luciferase reporter, 24 h; Potency, µM (titrated, usually from 9.22 µM), for the others: at the highest dose activation, hits mostly activators; actives 2.4% (n = 320,000); further: % of control where 0% means no effect; nearly all actives have a fitted effect of over 60% in size
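In 1536-well qHTS, Huh7 cells harboring an NPC1 promoter–luciferase construct received compound for 24 h; activation was quantified by luminescence following luciferase reagent addition.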
FLuc modulator: firefly luciferase modulation, counter-screen for miR-21 project | P08659 | purified FLuc, Km substrates, luminescence inhibition | Potency, µM (highest dose often 57.5 µM), for the others: at the highest dose activity change, negative = inhibition, usual class: inhibitors | actives 6.9% (n = 360,000) | AID 588342;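 further: plate controls were vehicle for no effect and reference inhibitor for full effect; nearly all actives have a fitted effect of over 55% in size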
Target sequence (P08659 whole entry, looked up): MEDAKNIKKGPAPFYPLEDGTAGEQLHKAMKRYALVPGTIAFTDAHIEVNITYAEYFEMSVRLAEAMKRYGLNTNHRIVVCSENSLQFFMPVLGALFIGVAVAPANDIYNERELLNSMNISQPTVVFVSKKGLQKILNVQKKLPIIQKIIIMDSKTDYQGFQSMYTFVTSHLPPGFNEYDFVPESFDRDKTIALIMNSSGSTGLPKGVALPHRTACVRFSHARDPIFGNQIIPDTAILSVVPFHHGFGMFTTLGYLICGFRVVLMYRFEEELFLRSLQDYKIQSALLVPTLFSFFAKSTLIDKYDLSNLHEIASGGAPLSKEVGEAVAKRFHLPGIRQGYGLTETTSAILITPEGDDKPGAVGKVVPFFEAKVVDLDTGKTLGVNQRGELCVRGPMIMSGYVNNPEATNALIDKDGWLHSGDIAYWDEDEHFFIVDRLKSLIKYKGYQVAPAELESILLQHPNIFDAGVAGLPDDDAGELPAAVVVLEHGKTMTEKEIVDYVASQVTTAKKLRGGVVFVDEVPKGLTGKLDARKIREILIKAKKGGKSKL
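Purified P. pyralis luciferase, 10 nM final, with Km-level 10 uM D-luciferin and 10 uM ATP in 50 mM Tris acetate pH 7.5, 10 mM Mg acetate, 0.01% Tween-20, 0.05% BSA; 6-point qHTS titration about 60 µM downward; luminescence read.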
SMN2 splice enh: SMN2 splice variant enhancement; HEK293 SMN2-luciferase splicing reporter, luminescence, 30-36 h; Potency, µM (doses to about 46.1 µM), inactives show top-dose activity change, positive = activation, actives largely listed as activators; actives 2.8% (n = 210,000); AID 1458; further: % of control where 0% means no effect; nearly all actives have a fitted effect of over 55% in size
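qHTS luciferase splicing reporter: luminescence rises when SMN2 exon 7 is included in transfected HEK293 cells. Compound exposure lasted 30-36 h at 37C, with 4.5 mM final sodium butyrate as control, followed by a ONE-Glo read.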
* marks the source's active call; other numbers are inactive results; [ ] = another dose, or the depositor's remark. This is a sample that favours compounds with a hit; in the whole collection about 9.4% have one here. The call rests on the fitted dose curve; in most records, active means well fitted curve in the direction sought with a large enough effect; inconclusive means small, poorly fitted or top-dose-only effect, or another doubt; inactive means no such curve, though single readings can be large; an effect the other way counts as inactive or inconclusive. Potency means the concentration at half of the fitted maximal effect.

Screening COc1ccc(CNc2oc(/C=C/c3cccc(OC)c3)nc2C#N)cc1 returned FLuc modulator -7% and SMN2 splice enh -25%.
`O=C(NCCN1CCOCC1)c1ccc(/C=C2\Sc3ccccc3N(Cc3ccccc3F)C2=O)cc1` gave Rab9 prom act 1%, ELG1 DNA repair 21µM*, ELG1 genotox -11%, NPC1 promoter act 0% and FLuc modulator -4%.
For CCc1nc(Nc2ccc(N3CCN(C(C)=O)CC3)cc2)c2oc3ccccc3c2n1 the results were Rab9 prom act -3%, ELG1 DNA repair 9.2µM*, ELG1 genotox -31%, NPC1 promoter act 5% and FLuc modulator inconclusive.
Screening COc1cc(NC(=O)C2CCCN(S(=O)(=O)c3cccc4nsnc34)C2)cc(OC)c1 (centres undefined) returned Rab9 prom act -2%, ELG1 DNA repair 23µM*, ELG1 genotox -13%, NPC1 promoter act -1%, FLuc modulator 0% and SMN2 splice enh -21%.
Screening Cc1cc(C)n(-c2ccc(C(=O)Nc3cccc([N+](=O)[O-])c3)cc2)n1 returned Rab9 prom act -3%, ELG1 DNA repair inconclusive, ELG1 genotox -18%, NPC1 promoter act -7%, FLuc modulator 1% and SMN2 splice enh -33%.
For Oc1ccccc1CNc1cccc2cccnc12 the results were Rab9 prom act 27%, ELG1 DNA repair inconclusive, ELG1 genotox inconclusive, NPC1 promoter act 2% and FLuc modulator 17µM*.
Screening CCn1c(=O)c([N+](=O)[O-])c(N2CCN(Cc3ccc4c(c3)OCO4)CC2)c2ccccc21 returned Rab9 prom act -1%, ELG1 DNA repair 15µM*, ELG1 genotox -14%, NPC1 promoter act 0% and FLuc modulator 0%.
For CC(=O)N(CCc1ccccc1C)Cc1cc2ccc(C)cc2[nH]c1=O the results were Rab9 prom act -3%[1.84 µM], ELG1 DNA repair 16µM*, ELG1 genotox -7%, NPC1 promoter act -2% and FLuc modulator -1%.
COc1cc(/C=C/C(=O)c2ccccc2O)cc(OC)c1OC was read as Rab9 prom act -8%, ELG1 DNA repair 10%, ELG1 genotox inconclusive, NPC1 promoter act -2%, FLuc modulator inconclusive and SMN2 splice enh 24%.
Screening C[C@H]1Cc2c(COc3ccccc3)nc3c(c2CO1)CN(C(=O)NCCc1c[nH]c2ccccc12)CC3 returned SMN2 splice enh -4%[9.22 µM].
For c1ccc2oc(-c3csc(N4CCOCC4)n3)cc2c1 the results were Rab9 prom act 0.5µM*, ELG1 DNA repair inconclusive, ELG1 genotox inconclusive, NPC1 promoter act 1.3µM*, FLuc modulator 0.76µM* and SMN2 splice enh 3.2µM*.
For COC(=O)c1nc(-c2ccc(C)cc2)oc1N(C)C the results were Rab9 prom act 10%, ELG1 DNA repair 10%, ELG1 genotox 12%, NPC1 promoter act 11%, FLuc modulator 19µM* and SMN2 splice enh 1%.
COc1ccc(NC(=O)CSc2nc(N)c(C(=O)Nc3ccc(N(C)C)cc3)s2)cc1 was read as Rab9 prom act 3.2µM*, ELG1 DNA repair inconclusive, ELG1 genotox inconclusive, NPC1 promoter act inconclusive, FLuc modulator 1.3µM* and SMN2 splice enh -17%.
`Fc1ccc(-c2cn3ccccc3n2)cc1` gave Rab9 prom act 0.56µM*, ELG1 DNA repair inconclusive, ELG1 genotox inconclusive, NPC1 promoter act 0.71µM* and FLuc modulator 2.7µM*.
`C/C(=N/NC(=O)c1ccccn1)c1ccncc1` gave Rab9 prom act inconclusive, ELG1 DNA repair inconclusive, ELG1 genotox inconclusive, NPC1 promoter act 3.5µM* and FLuc modulator 17µM*.
For Fc1cccc(CNc2ncnc3ccc(-c4cccnc4)cc23)c1 the results were Rab9 prom act -1%, NPC1 promoter act 1% and FLuc modulator 5%.
`Cc1ccc(C2(c3noc(CN(C)CC4CCCCO4)n3)CCCC2)cc1` (centres undefined) gave Rab9 prom act -4%, ELG1 DNA repair -8%, ELG1 genotox -3%, NPC1 promoter act -8%, FLuc modulator 4% and SMN2 splice enh -26%.
`COc1ccccc1/C=C/C(=O)Nc1ccc(S(=O)(=O)Nc2cc(C)on2)cc1` gave Rab9 prom act 3%, ELG1 DNA repair 19%, ELG1 genotox 14%, NPC1 promoter act -1% and FLuc modulator 24µM*.
Screening O=C1OCCN/C1=C\C(=O)c1ccc(Cl)cc1 returned Rab9 prom act -7%, ELG1 DNA repair -9%, ELG1 genotox -6%, NPC1 promoter act -2% and FLuc modulator 24µM*.
`COc1cccc2[nH]c(C(=O)NCc3ccccc3)cc12` gave Rab9 prom act -5%, ELG1 DNA repair 21µM*, ELG1 genotox -3%, NPC1 promoter act -4% and FLuc modulator -19%.
For Cc1nn2c(N)c(C#N)cnc2c1-c1ccccc1 the results were Rab9 prom act 8%, ELG1 DNA repair inconclusive, ELG1 genotox inconclusive, NPC1 promoter act 2%, FLuc modulator inconclusive and SMN2 splice enh 7%.
Screening COc1ccc(OC)c(C2CC(=O)Nc3cc(OC)c(OC)c(OC)c32)c1 (centres undefined) returned Rab9 prom act -5%, ELG1 DNA repair inconclusive, ELG1 genotox 18µM*, NPC1 promoter act 0%, FLuc modulator 7% and SMN2 splice enh inconclusive.
Screening CC(C)(C)S(=O)(=O)Cc1nc(-c2ccc(Cl)c(Cl)c2)cs1 returned Rab9 prom act 18%, ELG1 DNA repair 0%, ELG1 genotox 8%, NPC1 promoter act 21% and FLuc modulator inconclusive.
`Brc1ccc(N/N=C(/N=Nc2nn[nH]n2)c2ccccc2)cc1` gave Rab9 prom act -41%, ELG1 DNA repair inconclusive, ELG1 genotox -2%, NPC1 promoter act -31%, FLuc modulator 19µM* and SMN2 splice enh -117%.
`CC(/C=C/c1ccc2c(c1)OCO2)=N/NC(=O)C1COc2ccccc2O1` (centres undefined) gave Rab9 prom act -7%, ELG1 DNA repair -16%, ELG1 genotox -2%, NPC1 promoter act -3%, FLuc modulator -10% and SMN2 splice enh -15%.
`Cc1ccc(OC(=O)c2ccc3c(=O)n4c(nc3c2)CCC4)cc1` gave Rab9 prom act -7%, ELG1 DNA repair -15%, ELG1 genotox 6%, NPC1 promoter act -8% and FLuc modulator 6µM*.
For COc1cccc(NC(=O)c2oc3ccc(S(=O)(=O)N(C)C4CCCCC4)cc3c2C)c1 the results were FLuc modulator -2%.
For Cc1cccc(OC(=O)CSc2nnc(-c3ccc4c(c3)OCO4)o2)c1C the results were FLuc modulator -2%.
For CCN(CC)S(=O)(=O)c1ccc2c(c1)C(=NO)c1cc(S(=O)(=O)N(CC)CC)ccc1-2 the results were Rab9 prom act -2%, ELG1 DNA repair 7.3µM*, ELG1 genotox -2%, NPC1 promoter act -10%, FLuc modulator 1% and SMN2 splice enh -92%.
